# From PubChem BioAssay (EPA / NIEHS)
# Calls of active or inactive are those of the source. How the source made its calls: active means hit-call score of the fitted dose curve at least 0.9, where 1 is the maximum; inactive means score below 0.9.
# Assays:
# Details in all cases: mRNA level, 48 h; actives raise or lower the signal
# CYP2C9 (gene 1559) = test: LTEA_HepaRG_CYP2C9: Life Technologies and Expression Analysis (LTEA) Assay for CYP2C9 using HepaRG (AID 2283484)
# Outline: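 HepaRG, 48 h dosing, 8-pt half-log series, top 100 uM, 0.5% DMSO vehicle. Read-out: CYP2C9 transcript by TaqMan qRT-PCR, housekeeping-normalized (ACTB/GAPDH/POLR2A). Gain or loss fitted vs DMSO baseline.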
# CYP2E1 (gene 1571) = test: LTEA_HepaRG_CYP2E1: Life Technologies and Expression Analysis (LTEA) Assay for CYP2E1 using HepaRG (AID 2283485)
# Outline: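 CYP2E1 transcript was measured by TaqMan qRT-PCR in human HepaRG cultures after 48 h chemical exposure (top 100 uM, half-log steps, 0.5% DMSO vehicle). Housekeeping-gene normalization; gain or loss fitted relative to DMSO baseline.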
# CYP4A11 (gene 1579) = test: LTEA_HepaRG_CYP4A11: Life Technologies and Expression Analysis (LTEA) Assay for CYP4A11 using HepaRG (AID 2283486)
# Outline: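 HepaRG, 48 h chem exposure, 8 conc (100 uM top, half-log), 0.5% DMSO vehicle; qRT-PCR readout, housekeeping-gene normalized; bidirectional curve fit vs DMSO baseline.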
# [1] = read-out: Cytochrome P450 3A4 (Homo sapiens) (UniProt P08684); test: LTEA_HepaRG_CYP3A4: Life Technologies and Expression Analysis (LTEA) Assay for CYP3A4 using HepaRG (AID 2283487)
# Outline: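 Differentiated HepaRG cells, plated 48 h, then dosed 48 h in serum-free induction medium with 0.5% DMSO, 8 half-log concentrations up to 100 uM, duplicate. CYP3A4 mRNA by qRT-PCR, normalized to ACTB/GAPDH/POLR2A; bidirectional fit versus DMSO.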
# [2] = read-out: DNA damage-inducible transcript 3 (DDIT3), DDIT3 (gene 1649); test: LTEA_HepaRG_DDIT3: Life Technologies and Expression Analysis (LTEA) Assay for DNA damage-inducible transcript 3 (DDIT3) using HepaRG (AID 2283488)
# Outline: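 qRT-PCR readout (Fluidigm TaqMan), housekeeping-normalized to ACTB, GAPDH, POLR2A. HepaRG cells, 48 h exposure, 8-point half-log series from 100 uM in 0.5% DMSO, duplicates. Gain or loss of signal fitted against DMSO baseline.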
# [3] = read-out: Pro-epidermal growth factor (Homo sapiens) (UniProt P01133); test: LTEA_HepaRG_EGF: Life Technologies and Expression Analysis (LTEA) Assay for Epidermal growth factor (EGF) using HepaRG (AID 2283489)
# Outline: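 HepaRG, 48 h dosing, 100 uM top, half-log x8, 0.5% DMSO. Readout: TaqMan qRT-PCR (Fluidigm array), housekeeping-normalized. Gain or loss of signal fit vs DMSO.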
# [4] = read-out: Early growth response protein 1 (EGR1) transcription factor, EGR1 (gene 1958); test: LTEA_HepaRG_EGR1: Life Technologies and Expression Analysis (LTEA) Assay for Early growth response protein 1 (EGR1) transcription factor using HepaRG (AID 2283490)
# Outline: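 HepaRG, 48 h exposure, 8-pt half-log series from 100 uM, 0.5% DMSO vehicle; EGR1 transcript by TaqMan qRT-PCR (Fluidigm array), housekeeping-normalized; bidirectional fit relative to DMSO baseline.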
# [5] = read-out: Ezrin (EZR), EZR (gene 7430); test: LTEA_HepaRG_EZR: Life Technologies and Expression Analysis (LTEA) Assay for Ezrin (EZR) using HepaRG (AID 2283491)
# Outline: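 EZR transcript levels came from Fluidigm qRT-PCR and were normalized to three housekeeping genes after 48 h chemical exposure of HepaRG cells. Dosing used an 8-point half-log series with a 100 uM top concentration in 0.5% DMSO, tested in duplicate; both directions were fitted versus vehicle.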
# [6] = read-out: Cytochrome P450 3A7 (Homo sapiens) (UniProt P24462); test: LTEA_HepaRG_CYP3A7: Life Technologies and Expression Analysis (LTEA) Assay for CYP3A7 using HepaRG (AID 2283492)
# Outline: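 Human HepaRG liver cells, 48 h post-plating, switched to serum-free induction medium and exposed in duplicate for 48 h. Dosing: 100 uM top, half-log dilutions, 8 points, 0.5% DMSO vehicle. Read-out: CYP3A7 mRNA, gain or loss fitted against DMSO baseline.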
# [7] = read-out: Fatty Acid-Binding Protein 1 (FABP1), FABP1 (gene 2168); test: LTEA_HepaRG_FABP1: Life Technologies and Expression Analysis (LTEA) Assay for Fatty Acid-Binding Protein 1 (FABP1) using HepaRG (AID 2283494)
# Outline: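 qRT-PCR readout of FABP1 transcript (normalized to three housekeeping genes) after 48 h chemical exposure of HepaRG cells; eight concentrations, half-log steps, max 100 uM, 0.5% DMSO vehicle; gain or loss fitted relative to DMSO baseline.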
# [8] = read-out: Cytochrome P450 4A22 (Homo sapiens) (UniProt Q5TCH4); test: LTEA_HepaRG_CYP4A22: Life Technologies and Expression Analysis (LTEA) Assay for Cytochrome P450 4A22 (CYP4A22) using HepaRG (AID 2283495)
# Outline: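 Readout is CYP4A22 transcript induction or loss, quantified by qRT-PCR and normalized to ACTB, GAPDH and POLR2A. Human HepaRG cells receive test chemicals for 48 h at eight half-log concentrations from 100 uM in 0.5% DMSO.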
# [9] = read-out: Cytochrome P450 7A1 (Homo sapiens) (UniProt P22680); test: LTEA_HepaRG_CYP7A1: Life Technologies and Expression Analysis (LTEA) Assay for Cytochrome P450 7A1 (CYP7A1) using HepaRG (AID 2283496)
# Outline: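 Using 0.5% DMSO as vehicle and baseline, chemicals were tested in duplicate over an 8-point range from 100 uM on HepaRG cells for 48 h; qRT-PCR signals were normalised to ACTB, GAPDH and POLR2A.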
# [10] = read-out: Glutathione S-Transferase (GSTA2), GSTA2 (gene 2939); test: LTEA_HepaRG_GSTA2: Life Technologies and Expression Analysis (LTEA) Assay for Glutathione S-Transferase (GSTA2) using HepaRG (AID 2283497)
# Outline: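 qRT-PCR readout of GSTA2 transcript, normalized to three housekeeping genes, fitted bidirectionally against 0.5% DMSO baseline. Differentiated HepaRG cells received compound for 48 h at 8 concentrations (top 100 uM, half-log steps).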
# [11] = read-out: Glutamate-cysteine ligase catalytic (GCLC), GCLC (gene 2729); test: LTEA_HepaRG_GCLC: Life Technologies and Expression Analysis (LTEA) Assay for Glutamate-cysteine ligase catalytic (GCLC) using HepaRG (AID 2283498)
# Outline: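 HepaRG, 48 h exposure, 8-pt half-log series from 100 uM, 0.5% DMSO vehicle; TaqMan qRT-PCR for GCLC mRNA, housekeeping-normalized; bidirectional curve fit vs DMSO baseline.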
# [12] = read-out: growth arrest and DNA damage 45 (GADD45G), GADD45G (gene 10912); test: LTEA_HepaRG_GADD45G: Life Technologies and Expression Analysis (LTEA) Assay for growth arrest and DNA damage 45 (GADD45G) using HepaRG (AID 2283499)
# Outline: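 Gain or loss of GADD45G mRNA, quantified by TaqMan qRT-PCR against three housekeeping genes, is fitted in both directions relative to 0.5% DMSO. Human HepaRG cultures receive test chemical for 48 h at up to 100 uM.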
# [13] = read-out: Glutamate-cysteine ligase regulatory (GCLM), GCLM (gene 2730); test: LTEA_HepaRG_GCLM: Life Technologies and Expression Analysis (LTEA) Assay for Glutamate-cysteine ligase regulatory (GCLM) using HepaRG (AID 2283500)
# Outline: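 HepaRG, 48 h dosing, 100 uM top, half-log x8, 0.5% DMSO vehicle. Readout: GCLM mRNA by TaqMan qRT-PCR, housekeeping-normalized (ACTB/GAPDH/POLR2A). Curves fit bidirectionally vs DMSO baseline.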
# [14] = read-out: Glutathione S-transferase M3 (GSTM3), GSTM3 (gene 2947); test: LTEA_HepaRG_GSTM3: Life Technologies and Expression Analysis (LTEA) Assay for Glutathione S-transferase M3 (GSTM3) using HepaRG (AID 2283501)
# Outline: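 HepaRG, plated 48 h, then serum-free induction medium; test chemical 48 h, duplicate; 100 uM top, half-log x8, 0.5% DMSO. Read-out: GSTM3 mRNA (TaqMan qRT-PCR, Fluidigm array). Bidirectional fit vs DMSO.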
# [15] = read-out: Heat shock 70 kDa protein 1 (HSPA1A), gene 3303; test: LTEA_HepaRG_HSPA1A: Life Technologies and Expression Analysis (LTEA) Assay for Heat shock 70 kDa protein 1 (HSPA1A) using HepaRG (AID 2283502)
# Outline: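 HepaRG, 48 h exposure, 8-pt half-log CRC from 100 uM in 0.5% DMSO, duplicates. Readout: TaqMan qRT-PCR of HSPA1A mRNA, housekeeping-normalized (ACTB/GAPDH/POLR2A). Bidirectional fit vs 0.5% DMSO baseline.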
# [16] = read-out: Hypoxia-inducible factor 1-alpha (Homo sapiens) (UniProt Q16665); test: LTEA_HepaRG_HIF1A: Life Technologies and Expression Analysis (LTEA) Assay for Hypoxia-inducible factor 1 (HIF1A) Trancription factor using HepaRG (AID 2283503)
# Outline: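 Gain- or loss-of-signal HIF1A mRNA changes are fitted against a DMSO baseline. HepaRG cultures receive eight concentrations, highest 100 uM, for 48 h in serum-free induction medium with 0.5% DMSO.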
# Hypoxia-inducible factor 1-alpha (Homo sapiens), sequence (Q16665 whole entry, looked up): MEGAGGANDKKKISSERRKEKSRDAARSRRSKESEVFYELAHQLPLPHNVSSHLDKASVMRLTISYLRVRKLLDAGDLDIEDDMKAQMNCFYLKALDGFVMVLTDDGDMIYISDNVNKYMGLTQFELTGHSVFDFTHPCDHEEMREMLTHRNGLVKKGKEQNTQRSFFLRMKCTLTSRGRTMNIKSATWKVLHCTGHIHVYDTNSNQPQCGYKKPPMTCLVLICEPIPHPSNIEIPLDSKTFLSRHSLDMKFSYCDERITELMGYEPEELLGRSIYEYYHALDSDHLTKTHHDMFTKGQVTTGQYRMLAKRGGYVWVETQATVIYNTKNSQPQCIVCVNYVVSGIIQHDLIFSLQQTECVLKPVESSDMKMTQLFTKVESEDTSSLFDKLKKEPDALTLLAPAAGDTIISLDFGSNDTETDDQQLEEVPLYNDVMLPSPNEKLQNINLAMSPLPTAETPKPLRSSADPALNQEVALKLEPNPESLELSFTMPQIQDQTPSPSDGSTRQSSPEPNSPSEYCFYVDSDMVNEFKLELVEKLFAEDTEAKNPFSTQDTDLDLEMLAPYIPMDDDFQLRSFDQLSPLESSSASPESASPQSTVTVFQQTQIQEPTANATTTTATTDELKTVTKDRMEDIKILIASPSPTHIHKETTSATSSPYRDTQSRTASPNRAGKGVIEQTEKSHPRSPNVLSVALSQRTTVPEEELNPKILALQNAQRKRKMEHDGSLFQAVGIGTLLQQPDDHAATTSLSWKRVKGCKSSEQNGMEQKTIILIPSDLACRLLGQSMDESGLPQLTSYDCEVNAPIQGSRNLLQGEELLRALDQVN
# Cytochrome P450 3A7 (Homo sapiens), sequence (P24462 whole entry, looked up): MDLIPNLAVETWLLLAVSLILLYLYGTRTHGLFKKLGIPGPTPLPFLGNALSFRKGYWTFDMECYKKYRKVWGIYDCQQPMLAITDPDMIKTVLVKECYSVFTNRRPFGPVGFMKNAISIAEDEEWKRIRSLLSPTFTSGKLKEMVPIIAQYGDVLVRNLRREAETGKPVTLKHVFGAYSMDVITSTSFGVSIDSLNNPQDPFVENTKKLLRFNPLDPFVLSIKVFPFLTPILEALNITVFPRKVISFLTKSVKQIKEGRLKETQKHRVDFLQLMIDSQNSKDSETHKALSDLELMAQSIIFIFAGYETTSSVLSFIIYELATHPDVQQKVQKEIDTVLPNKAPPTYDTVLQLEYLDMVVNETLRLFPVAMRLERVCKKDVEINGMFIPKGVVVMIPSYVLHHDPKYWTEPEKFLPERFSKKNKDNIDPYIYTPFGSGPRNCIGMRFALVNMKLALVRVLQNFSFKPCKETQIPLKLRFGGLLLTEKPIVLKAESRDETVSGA
# Cytochrome P450 3A4 (Homo sapiens), sequence (P08684 whole entry, looked up): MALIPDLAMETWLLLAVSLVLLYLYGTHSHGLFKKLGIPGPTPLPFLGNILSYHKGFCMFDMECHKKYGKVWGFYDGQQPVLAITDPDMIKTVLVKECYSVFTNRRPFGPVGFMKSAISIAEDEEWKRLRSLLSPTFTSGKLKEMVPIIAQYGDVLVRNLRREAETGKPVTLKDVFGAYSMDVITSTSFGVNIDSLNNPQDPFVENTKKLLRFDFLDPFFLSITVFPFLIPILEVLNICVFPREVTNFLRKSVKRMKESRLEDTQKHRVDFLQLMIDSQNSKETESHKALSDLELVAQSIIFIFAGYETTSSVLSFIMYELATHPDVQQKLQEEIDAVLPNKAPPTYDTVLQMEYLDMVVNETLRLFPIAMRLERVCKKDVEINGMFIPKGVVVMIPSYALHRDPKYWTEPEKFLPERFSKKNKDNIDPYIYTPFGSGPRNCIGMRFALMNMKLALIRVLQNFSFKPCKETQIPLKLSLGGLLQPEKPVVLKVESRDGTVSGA
smiles,measurement,setting,value
CCCCOC(=O)C(C)Oc1ccc(Oc2ccc(C(F)(F)F)cn2)cc1 (stereo not given),outcome,CYP2C9 (gene 1559),inactive
same,outcome,CYP2E1 (gene 1571),inactive
same,outcome,CYP4A11 (gene 1579),inactive
same,outcome,[1],inactive
same,outcome,[2],inactive
same,outcome,[3],inactive
same,outcome,[4],inactive
same,outcome,[5],inactive
same,outcome,[6],inactive
same,outcome,[7],inactive
same,outcome,[8],inactive
same,outcome,[9],inactive
same,outcome,[10],inactive
same,outcome,[11],inactive
same,outcome,[12],inactive
same,outcome,[13],inactive
same,outcome,[14],inactive
same,outcome,[15],inactive
same,outcome,[16],inactive
O=C(c1ccccc1)C1CCCCC1,outcome,CYP2C9 (gene 1559),inactive
same,outcome,CYP2E1 (gene 1571),inactive
same,outcome,CYP4A11 (gene 1579),inactive
same,outcome,[1],inactive
same,outcome,[2],inactive
same,outcome,[3],inactive
same,outcome,[4],inactive
same,outcome,[5],inactive
same,outcome,[6],inactive
same,outcome,[7],inactive
same,outcome,[8],inactive
same,outcome,[9],inactive
same,outcome,[10],inactive
same,outcome,[12],inactive
same,outcome,[13],inactive
same,outcome,[14],inactive
same,outcome,[15],inactive
same,outcome,[16],inactive
CCC(C)OC(=O)N1CCCCC1CCO (stereo not given),AC50,CYP2C9 (gene 1559),4.74 µM (active)
same,outcome,CYP2E1 (gene 1571),inactive
same,outcome,CYP4A11 (gene 1579),inactive
same,AC50,[1],50 µM (active)
same,outcome,[2],inactive
same,outcome,[3],inactive
same,outcome,[4],inactive
same,outcome,[5],inactive
same,outcome,[6],inactive
same,outcome,[7],inactive
same,outcome,[8],inactive
same,outcome,[9],inactive
same,outcome,[10],inactive
same,outcome,[12],inactive
same,outcome,[13],inactive
same,outcome,[14],inactive
same,outcome,[15],inactive
same,outcome,[16],inactive
